Screening results deposited in PubChem by National Center for Advancing Translational Sciences (NCATS).
TDP1 cell noCPT = qHTS for Inhibitors of human tyrosyl-DNA phosphodiesterase 1 (TDP1): qHTS in cells in absence of CPT; DT40 Tdp1-/- hTDP1 cells, no CPT, ATP luminescence, 48 h; Potency, µM (highest dose often 46.2 µM), for inactives: at the highest dose activity change, negative = growth inhibition, hits mostly inhibitors; 15% of 420,000 active; also: nearly all actives have a fitted effect of over 55% in size
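Chicken DT40 Tdp1-/- cells stably complemented with human TDP1 were seeded at 400 cells/well with DMSO in place of 20 nM camptothecin. After compound pinning, cells grew at least 48 hr at 37 °C; viability read by CellTiter-Glo luminescence.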
TDP1 cell CPT = DT40-hTDP1 cell growth loss with CPT; chicken DT40 Tdp1-/-;hTDP1 cells + 20 nM CPT, ATP luminescence, 48 h; Potency, µM (titrated, usually from 46.2 µM), without a hit: at the top dose activity change, negative = growth inhibition, hits mostly inhibitors; 12% of 420,000 active; also: nearly all actives have a fitted effect of over 55% in size
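Chicken DT40 Tdp1-/- cells complemented with human TDP1, 400 cells/well, exposed to compounds plus 20 nM camptothecin for at least 48 h at 37 C; viability read as ATP content by CellTiter-Glo luminescence.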
RORgamma inh = blocks mouse ROR gamma transcriptional activity; P51450; Drosophila S2 Gal4-RORgamma UAS-luciferase reporter, 20 h; Potency, µM (top dose mostly 53.6 µM), for inactives: top-dose activity change, negative = inhibition, actives largely listed as inhibitors; 5.4% of 310,000 active; also: nearly all actives have a fitted effect of over 60% in size
Target sequence (P51450 whole entry, looked up, the tested form may be a part): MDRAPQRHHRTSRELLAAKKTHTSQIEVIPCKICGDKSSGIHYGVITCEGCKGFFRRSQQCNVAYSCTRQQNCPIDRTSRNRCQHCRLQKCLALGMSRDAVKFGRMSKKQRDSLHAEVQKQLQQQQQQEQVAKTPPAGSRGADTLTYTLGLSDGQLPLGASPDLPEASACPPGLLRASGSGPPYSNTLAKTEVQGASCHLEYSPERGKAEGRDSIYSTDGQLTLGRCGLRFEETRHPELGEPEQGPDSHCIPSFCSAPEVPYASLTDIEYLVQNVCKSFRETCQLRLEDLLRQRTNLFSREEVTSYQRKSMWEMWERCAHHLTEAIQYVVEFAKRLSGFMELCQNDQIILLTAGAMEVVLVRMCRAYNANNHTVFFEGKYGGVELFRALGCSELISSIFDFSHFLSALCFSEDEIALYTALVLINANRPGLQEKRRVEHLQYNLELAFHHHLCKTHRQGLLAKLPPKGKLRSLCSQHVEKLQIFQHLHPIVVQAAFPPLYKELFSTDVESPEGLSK
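Stable Schneider cell line, Gal4 DNA-binding domain fused to ROR gamma, UAS-luciferase. Cmpd 1 hr RT → CuSO4 700 uM final → 20 hr RT → luciferase reagent 10 min → luminescence.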
Gal4-VP16 FLuc = Gal4-VP16 reporter inhibition counter-screen. Potency, µM (doses to about 53.6 µM), inactives show at the top dose activity, negative = inhibition, usual class: inhibitors. Drosophila S2 Gal4-VP16 UAS-luciferase, luminescence, 20 h. 3.5% of 310,000 active;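 also: Gal4-VP16 expression switched on by copper sulfate through the metallothionein promoter; nearly all actives have a fitted effect of over 50% in size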
TDP1 inh = TDP1 (human) enzyme inhibition. 0.28% of 350,000 active. AID 485290. recombinant TDP1, AlphaScreen DNA substrate cleavage. Potency, µM (series often up to 130 µM), for inactives: at the top dose activity change, negative = inhibition, most hits filed as inhibitors. Q9NUW8; also: nearly all actives have a fitted effect of over 40% in size
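Compounds were preincubated with Tdp1 (1 nM final) for 15 min at room temperature before substrate (15 nM final) started a 5 min reaction; beads (10 ug/ml final) were then added for 10 min before AlphaScreen detection.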
The depositor's hits bear a star; u = inconclusive; x = not tested or not shown; [ ] = remark or other dose. Shown are actives, neighbours in structure and some others; about 19% of the full set was active somewhere. Calls follow the shape of the dose curve; as a rule, active = well fitted curve in the direction sought with a large enough effect; inconclusive = small, poorly fitted or top-dose-only effect, or another doubt; inactive = no such curve, though single readings can be large; an effect the other way counts as inactive or inconclusive. % is scaled to controls: 0 for no effect and ±100 for the full control effect; potency is read from the fitted curve at half-maximal effect.

SMILES | TDP1 cell noCPT | TDP1 cell CPT | RORgamma inh | Gal4-VP16 FLuc | TDP1 inh
O=C(Nc1ccccc1)c1nc2ccccc2s1 | -25.8% | -20.9% | -32.1% | -26.4% | 0.0%
COc1cccc(C(C)(O)c2nc(-c3cc(F)cc(F)c3)cs2)c1 (stereo not given) | 23.1µM* | u | x | x | x
N#Cc1c(N2CCCC(O)C2)nc(N)c2c(N)nc3c(c12)CC(=O)N3C12CC3CC(CC(C3)C1)C2 (stereo not given) | 18.4µM* | 16.4µM* | 3.98µM* | u | -1.0%
Cc1ccc(C2CCN(C(=S)NC3CCCCC3)C2)cc1 (stereo not given) | 18.4µM* | u | u | u | 8.1%
Cc1ccc(C(=O)Cn2c(C(=O)/C=C/c3ccccc3)nc3ccccc32)cc1 | 16.4µM* | 16.4µM* | -1.8% | 1.2% | 7.5%
COc1cccc(CNC(=O)CCCn2c(=O)c3cccn3c3ccc(F)cc32)c1OC | 8.2µM* | 11.6µM* | x | x | -2.6%
Cc1nnc(NC(=O)CSc2ncc(-c3ccccc3)[nH]2)s1 | 7.1% | -11.0% | 9.2% | 10.4% | x
CCCCNC(=O)c1cc2n(n1)CCCN(Cc1ccc(C)cc1)C2=O | u | u | x | x | 6.2%
NC(=O)c1c(NC(=O)Cc2ccccc2)sc2c1CCN(Cc1ccccc1)C2 | 13µM* | 11.6µM* | u | -12.0% | x
Cn1c(SCc2ccc(F)cc2)nc2c([nH]c3ccccc32)c1=O | u | u | x | x | 2.2%
CCOC(=O)C1CCN(S(=O)(=O)c2ccc3c(c2)CCN3C(C)=O)CC1 | -6.2% | -14.0% | -2.3% | 4.9% | 3.1%
CC(Nc1oc(-c2ccc(COc3ccc(Cl)cc3)o2)nc1C#N)c1ccccc1 (stereo not given) | u | u | x | x | 2.6%
O=C(NCCc1c[nH]c2ccccc12)c1cc([N+](=O)[O-])cc([N+](=O)[O-])c1 | -8.6% | u | -11.1% | -6.1% | x
Cc1cc(C)nc(N/N=C/c2ccccc2OCc2ccccc2)n1 | u | u | 8.91µM* | u | 5.5%
O=C(COC(=O)c1ccco1)Nc1cccc(S(=O)(=O)N2CCCCC2)c1 | -18.4% | -19.8% | x | x | -7.8%
Cc1cc(N/N=C/c2ccc(F)cc2)nc(NCc2ccccc2)n1 | 11.6µM* | 8.2µM* | 11.2µM* | u | x
Cc1onc(-c2c(F)cccc2Cl)c1C(=O)ONC(=O)c1ccccc1 | -12.8% | 0.3% | 2.3% | 10.9% | 3.8%
Cc1ccc(NC(=O)c2ccccc2[N+](=O)[O-])nc1 | u | u | -0.5% | 4.6% | 7.9%
Cc1cc(C)n(CCNC(=O)c2cc(COc3ccc(F)cc3Cl)on2)n1 | u | u | u | 0.0% | x
CC1=C(C(=O)Nc2ccc(Cl)cc2)C(c2ccccc2C)n2ncc(C(=O)Nc3ccc(C)cc3)c2N1 (stereo not given) | 7.31µM* | 7.31µM* | x | x | 0.0%
COc1ccc2ccccc2c1/C=N/NC(=O)c1ccccc1F | -10.9% | -5.7% | -25.3% | -1.2% | x
CC1(C)CC(=O)C2=C(C1)N(Cc1ccccc1)C(=O)C2(NC(=O)C(C)(C)C)C(F)(F)F (stereo not given) | u | 0.9% | 11.2µM* | 1.8% | 3.9%
C/C(=N\NC(=O)c1ccccc1F)c1cccc(NC(=O)c2ccccc2)c1 | -18.4% | -24.2% | -16.7% | -4.7% | 4.1%
COc1ccc(S(=O)(=O)Cc2ccc(C(=O)NCc3ccc(F)cc3)o2)cc1 | x | x | 32.5% | 1.8% | 5.2%
Clc1ccc(-c2nc3ccncc3[nH]2)cc1 | u | 10.3µM* | 16.7%[10 µM] | 6.0% | -2.3%
SMILES | TDP1 cell noCPT | TDP1 cell CPT | RORgamma inh | Gal4-VP16 FLuc | TDP1 inh
C/C(Cn1nnc([N+](=O)[O-])n1)=N\NC(=O)c1ccc(O)cc1 | 13µM* | 14.6µM* | 2.82µM* | 7.94µM* | 2.6%
CCCCC(=O)NC(=S)Nc1nnn(CCC)n1 | 5.8µM* | 4.11µM* | 0.112µM* | 0.562µM* | 1.6%
Clc1cccc(Cl)c1CSc1nnc(/C=C/c2ccccc2)o1 | u | u | -14.6% | 15.7% | -8.3%
COc1ccccc1Nc1nc(N)nc(CN2CCN(c3ccccc3F)CC2)n1 | -16.6% | u | 1.78µM* | 7.94µM* | 10.3%
Cc1nc2cc(-c3cccc(F)c3)nn2c(C)c1CCC(=O)NC(C)CCc1ccco1 (stereo not given) | u | u | 11.2µM* | -2.3% | 3.9%
O=[N+]([O-])c1ccc2c(c1)[nH]c(=S)n2-c1ccccc1 | -14.2% | -28.5% | 5.01µM* | -6.9% | 4.9%
Cc1cn(-c2cccnc2)c(C)c1CNC[C@H]1O[C@@H](n2cnc3c(N)ncnc32)[C@H](O)[C@@H]1O | 9.2µM* | 18.4µM* | x | x | 2.6%
COc1ccc(OC)c(CNC(=O)CCn2c(=O)c3cccn3c3ccc(F)cc32)c1 | u | u | -6.9% | 0.1% | 0.0%
Cc1ccc(CN2CCSc3ccc(C(=O)N4CCN(c5ncccn5)CC4)cc32)cc1 | 16.4µM* | 20.6µM* | 8.1% | u | 6.6%
COc1ccc(/C=C2\C(=O)c3ccccc3OC2c2ccccc2)cc1 (stereo not given) | u | u | 43.7% | 16.7% | 6.2%
CCOc1ccc(Nc2nc3ccccc3c3nnc(CC)n23)cc1 | 10.3µM* | 14.6µM* | x | x | -2.5%
COc1cccc(C2C(C(=O)Nc3ccc(Cl)cc3)=C(C)Nc3c(C(=O)Nc4ccccc4)cnn32)c1OC (stereo not given) | u | 23.1µM* | x | x | 2.7%
CC(C)CCNC(=O)c1cc(-c2ccc(Br)s2)nc2ccccc12 | u | 14.6µM* | x | x | 0.9%
O=C(CCl)Nc1cc(-c2ccccc2)nn1-c1ccccc1 | 3.26µM* | 5.17µM* | 14.1µM* | u | 7.5%
CC1=C(c2ccc(Cl)cc2)[N+](=O)C(C)(C)N1[O-] | u | 16.4µM* | -4.1% | 11.6% | -5.3%
COC(=O)c1sc2cc(C(F)(F)F)cnc2c1-c1cccnc1 | -14.8% | 1.0% | -18.5% | -9.1% | 2.8%
CC1CC(Nc2ccccc2)=NC1(C)C (stereo not given) | -3.6% | 8.0% | 6.0% | -6.3% | 1.3%
Clc1ccc(CSc2nncn2-c2ccccn2)cc1 | -18.1% | u | 30.1% | -1.5% | 7.1%
CCCCCC(=O)N(O)C1CC(=O)N(c2ccccc2)C1=O (stereo not given) | 4.61µM* | 3.26µM* | 15.8µM* | 7.08µM* | 9.6%
CCOc1ccccc1N1CCN(CC(=O)Nc2ncc(C)s2)CC1 | -11.3% | -12.5% | 3.8% | 4.3% | -13.2%
O=C(NCc1ccccn1)c1cc(-c2ccccc2Cl)nc2ccccc12 | -14.1% | -6.3% | u | 2.6% | 8.2%
N#CC1=C(S)N(c2ccccc2)C(c2ccc(-c3cccc(Cl)c3)o2)NC1=O (stereo not given) | u | u | 12.6µM* | u | 5.5%
